Where “and” joins values, the source holds several entries; their conditions need not be identical. Equal values may be shown once. Hit rate of the full screen: of about 420,000 compounds, about 50,000 (12%) were called active. Not shown: some 26% with an inconclusive outcome. The call rests on the fitted dose curve; in most records, active means well fitted inhibition curve with a large enough effect; inconclusive means small, poorly fitted or top-dose-only effect; inactive means flat fitted curve, though single readings scatter. The list comes from a sample in which actives are over-represented; it also holds similar structures and randomly drawn compounds.
test: qHTS for Inhibitors of human tyrosyl-DNA phosphodiesterase 1 (TDP1): qHTS in cells in presence of CPT; conditions: chicken DT40 Tdp1-/-;hTDP1 cells + 20 nM CPT, ATP luminescence, 48 h; series mostly up to 46.2 µM; activity change, negative = growth inhibition: at the top concentration; further: nearly all actives have a fitted effect of over 55% in size
Outline: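 Cell growth measured by CellTiter-Glo luminescence after a minimum 48 h, 37 C compound exposure with 20 nM CPT in Tdp1-knockout DT40 cells stably expressing hTDP1, seeded 400/well; qHTS titration format.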
On the % scale 0 is the no-effect control and ±100 the full control effect; potency means the concentration at half of the fitted maximal effect.

SMILES | activity change, negative = growth inhibition | Potency
Cc1nc2ccccc2c(C(=O)O)c1-c1ccccn1 | -9.02% (inactive) | 
O=C(c1cc(COc2c(F)cccc2F)on1)N1CCSCC1 | -14.8% (inactive) | 
O=C(Nc1cccnc1)c1ccc(Cl)c([N+](=O)[O-])c1 | 10% (inactive) | 
COc1ccc(N=Nc2ccc(O)c(P(=O)(c3ccccc3)c3ccccc3)c2)cc1 | -16.4% (inactive) | 
CCn1c(CNC(=O)c2cc(OC)c(OC)c(OC)c2)cc2cc(C)ccc21 |  | 20.6 µM (active)
O=C1CCC(C(=O)N2CCCCO2)CN1Cc1cccc(C(F)(F)F)c1 (stereo unspecified) | -1.38% (inactive) | 
COc1ccc(-c2nc(S(=O)(=O)c3ccccc3)c(N3CCCCC3)o2)cc1 |  | 23.1 µM (active)
CCCc1c(C(=O)Nc2ccc(F)cc2)cnn1-c1ccccc1 |  | 14.6 µM (active)
O=C(O)c1ccccc1-c1ccccc1C(=O)NCCc1ccccc1 | 13.9% (inactive) | 
Cc1ccc(Cc2cnc(N)s2)o1 | -11.8% (inactive) | 
O=C(Nc1ccc2c(c1)OCO2)C1CC(c2c(F)cccc2Cl)=NO1 (stereo unspecified) | -29.9% (inactive) | 
Cc1ccccc1CSCCNC(=O)c1ccc(N(C)S(=O)(=O)c2ccccc2)cc1 |  | 18.4 µM (active)
O=[N+]([O-])c1ccccc1S(=O)(=O)Nc1cccc2cccnc12 |  | 794 nM (active) and 3.26 µM (active)
COc1ccc(C(O)C(O)(C(=O)OC(C)C)c2ccc(C)cc2)cc1 (stereo unspecified) | -4.68% (inactive) | 
Cc1ccc(Cl)cc1NC(=O)C1CCN(S(C)(=O)=O)CC1 |  | 6.51 µM (active)
CCn1c(SCC(=O)Nc2nccs2)nnc1-c1ccco1 | 1.22% (inactive) | 
O=S(=O)(NCc1cccnc1)c1ccc(Br)s1 | -22.4% (inactive) | 
CCSc1ncc(Cl)c(C(=O)Nc2c(C(=O)c3ccccc3)oc3ccccc23)n1 | 0.0067% (inactive) | 
O=C(NN=Cc1ccccc1)c1ccccc1 | -5.88% (inactive) | 
O=C(NCc1cccnc1)C12CC3CC(CC(C3)C1)C2 | -4.95% (inactive) | 
Cc1noc(C)c1NC(=O)N(C)C[C@@H]1Oc2cc(Br)ccc2S(=O)(=O)N([C@@H](C)CO)C[C@H]1C | -16.2% (inactive) | 
COc1ccccc1NC(=O)CSC1=Nc2ccccc2C2=NC(CC(=O)NCc3cccs3)C(=O)N12 (stereo unspecified) |  | 20.6 µM (active)
Cc1ccc(CCNC(=O)Cn2c(-c3cccs3)cc3cc(F)ccc32)cc1 |  | 18.4 µM (active)
C[C@@H]1CN([C@H](C)CO)C(=O)CCCn2nncc2CO[C@@H]1CN(C)C(=O)OCc1ccccc1 | -6.45% (inactive) | 
Cc1ccc(-n2c(C)cc(C(=O)CN3C(=O)C(=O)N(C4CCCC4)C3=O)c2C)cc1 |  | 20.6 µM (active)
CCNC(=S)NCC | 8.89% (inactive) | 

SMILES | activity change, negative = growth inhibition | Potency
COc1cc(/C=C/C(=O)OCC(=O)NCCCc2ccccc2)ccc1O | -9.29% (inactive) | 
CCN(CC)C(=O)COc1coc(CN2CCN(Cc3ccccc3)CC2)cc1=O | -2.36% (inactive) | 
O=C(CSc1cccc2cccnc12)N/N=C/c1cccnc1 |  | 23.1 µM (active)
FC(F)(F)c1ccc2nnc(-c3c(Cl)cccc3Cl)n2c1 | 0.574% (inactive) | 
Cc1cnc(CNc2nc(-c3cccnc3)nc3ccccc23)cn1 | -3.03% (inactive) | 
CCc1ccc(N(C(=O)c2csnn2)C(C(=O)NC2CCCCC2)c2cccnc2)cc1 (stereo unspecified) | -12.1% (inactive) | 
O=c1ccc2cc(S(=O)(=O)NCCCc3ccccc3)ccc2[nH]1 | -0.674% (inactive) | 
CC(=O)c1cccc(NC(=S)N2CCCC2)c1 | 48.5% (inactive) | 
O=S(=O)(NCCCN1CCOCC1)c1ccc(F)c(Cl)c1 | -21.1% (inactive) | 
Cc1ccc(Cl)cc1NC(=S)N(CCN(C)C)Cc1cccs1 | -27.7% (inactive) | 
COc1cccc(C(=O)Nc2cc3c(cc2Br)OCCCO3)c1 | -23% (inactive) | 
Cc1csc2nc(COc3ccc(NC(=O)COc4ccccc4)cc3)cc(=O)n12 | -21.1% (inactive) | 
Nc1cccc(OCCCCCOc2cccc(N)c2)c1 | -17.9% (inactive) | 
Cc1cc(=O)oc(C)c1C(=O)NCc1ccc(F)cc1 | -11% (inactive) | 
CCN(CC)CCCN=C(N)N | -4.33% (inactive) | 
Cc1cc(C(=O)N/N=C/c2ccccn2)c2ccccc2n1 | 1.01% (inactive) | 
CC(C)(C)OC(=O)NNc1c2ccccc2nc2ccccc12 |  | 16.4 µM (active)
Cc1cccc(C(=O)NCCCN(C)CCCNC(=O)c2cccc(C)c2)c1 | 2% (inactive) | 
NC(=O)C1CCN(C(=O)CC2C(=O)NCCN2Cc2cccc(Oc3ccccc3)c2)CC1 (stereo unspecified) | 3.56% (inactive) | 
COc1ccc(NC(=O)C2CCCN(S(=O)(=O)c3cccc4nonc34)C2)cc1Cl (stereo unspecified) | -7.61% (inactive) | 
Cc1ccc(OCC(=O)Nc2ccc3oc(=O)ccc3c2)cc1C | -0.987% (inactive) | 
CC(=O)Nc1ccc(NC(=O)CSc2nnnn2C2CCCCC2)cc1 | -18.3% (inactive) | 
COc1cc(NS(=O)(=O)c2ccc(NC(=O)c3ccc([N+](=O)[O-])cc3)cc2)ncn1 | -12.7% (inactive) | 
Cn1c(=O)c2c(SCC(=O)NCC3CCCO3)nc(-c3ccccc3F)nc2n(C)c1=O (stereo unspecified) | -2.94% (inactive) | 
COc1ccc(NC(=O)CCNS(=O)(=O)c2ccc3c(c2)c(=O)n(C)c(=O)n3C)cc1OC | 1.91% (inactive) | 
CCN(CC)CCn1c2c(c(SCC(=O)Nc3ccc(C(C)C)cc3)nc1=O)CCC2 | -2.66% (inactive) | 

SMILES | activity change, negative = growth inhibition | Potency
CCOC(=O)c1c(C)[nH]c(C)c1S(=O)(=O)N(C)CC(=O)Nc1ccccc1C | -0.387% (inactive) | 
Cc1sc2c(c1C)c(=O)n(-c1ccccc1)c(=O)n2CC(=O)NCC1CCCO1 (stereo unspecified) | -3.05% (inactive) | 
CCCS(=O)(=O)N1CCCC(C(=O)N2CCN(c3ccccc3)CC2)C1 (stereo unspecified) | -5.02% (inactive) | 
COc1ccc(CC(=O)Nc2nnc3n2CCS3)cc1OC | -12.5% (inactive) | 
CCc1ccc(CNC(=O)c2cc3cc4ccc(OC)cc4nc3o2)cc1 | 1.41% (inactive) | 
COc1cc(OC)cc(C(=O)NNC(=O)CNC(=O)c2ccc(Br)o2)c1 | 21.2% (inactive) | 
Cc1ccc(Nc2nc(Cl)c(C=O)s2)cc1 |  | 18.4 µM (active)
COc1ccc(NC(=O)CCCC(=O)c2ccccc2)cc1 | 5.35% (inactive) | 
Cn1cnc([N+](=O)[O-])c1Nc1ccccc1O | -9.13% (inactive) | 
COC(=O)C1NN=C(C(=O)c2ccc(Br)cc2)C1c1cccc(Br)c1 (stereo unspecified) | 6.78% (inactive) | 
CS(=O)(=O)Nc1ccccc1N=C(c1ccccc1)c1ccccc1 | 6.15% (inactive) | 
O=C(Nc1cccc(Cl)c1N1CCOCC1)c1cccnc1 | -20.9% (inactive) | 
COC(=O)c1cc(-c2cccs2)nc2ccccc12 | 1.15% (inactive) | 
Cc1ccc(S(=O)(=O)N2CCN(C(=O)c3ccc(-n4cncn4)c([N+](=O)[O-])c3)CC2)cc1 | -28.2% (inactive) | 
CCOC(=O)c1cc2c(n(-c3ccc(C)cc3)c1=O)CCCC2=O | -0.219% (inactive) | 
COc1cccc(NC(=O)N(C)C[C@@H]2Oc3ncc(Br)cc3C(=O)N([C@@H](C)CO)C[C@H]2C)c1 | -4.55% (inactive) | 
N#Cc1ccc(OCC(=O)Nc2nc(-c3ccccn3)cs2)cc1 |  | 1.64 µM (active)
Cc1nc(N)[nH]c(=O)c1Oc1cccc(C(F)(F)F)c1 | -5.81% (inactive) | 
CC(=O)CC[C@@H](C)O[C@@H]1OC(C)[C@H](O)CC1O (stereo partly specified) | 9.15% (inactive) | 
CC1CN(C(=O)N2CCC(C(=O)NCc3cccs3)CC2)c2ccccc2O1 (stereo unspecified) | -3.5% (inactive) | 
COc1ccc(CNC(=O)C2CCCC2)cc1 | -6.86% (inactive) | 
Cc1ccn(-c2cccc(-n3ccc(C)n3)n2)n1 | -1.46% (inactive) | 
COC(=O)c1cccc(NC(=O)c2cccc(N3C(=O)CCC3=O)c2)c1 | -9.34% (inactive) | 
O=C(c1ccc(Cl)cc1)N1N=C(c2ccccn2)CC1(O)C(F)(F)F (stereo unspecified) |  | 25.9 µM (active)
c1ccc(-c2nc(NCc3ccco3)c3ccccc3n2)cc1 |  | 16.4 µM (active)
Cc1cccc(C(=O)Nc2ccc(Oc3cnccn3)cc2)c1 | -11.8% (inactive) | 

SMILES | activity change, negative = growth inhibition | Potency
O=[N+]([O-])/C=C/c1ccc2c(ccn2Cc2ccccc2)c1 |  | 3.26 µM (active)
COC1=C/C(=C/c2c(N)n3nc(CC(=O)N4CCOCC4)sc3nc2=O)C=CC1=O | -0.843% (inactive) | 
O=C1Nc2ccc([N+](=O)[O-])cc2C1=Nc1cccc(CO)c1 |  | 16.4 µM (active)
CC(C)c1ccc(NC(=O)COC(=O)c2ccc(CN3CCCC3=O)cc2)cc1 | -5% (inactive) | 
CCN(CC(=O)Nc1c(F)cccc1F)C(=O)c1ccc(-c2ccc(C(C)=O)cc2)o1 | -25.2% (inactive) | 
COc1cccc(NC(=O)C(=O)NCC(c2ccc3c(c2)OCO3)N2CCN(C)CC2)c1 (stereo unspecified) | -23.2% (inactive) | 
CC(=O)Nc1ccc(NC(=O)COC(=O)c2ccccc2C(=O)c2ccccc2)cc1 | -29.4% (inactive) | 
CC1CN/C(=C\C(=O)c2ccc(Br)cc2)C(=O)N1 (stereo unspecified) | -28% (inactive) | 
CCOc1ccc(C(=O)COC(=O)c2ccc(-n3cnnn3)cc2)cc1 | 11.6% (inactive) | 
COc1ccc(N2CCN(CCNC(=O)Nc3cc(Cl)ccc3Cl)CC2)cc1 | -7.44% (inactive) | 
COc1ccccc1OCCNC(=O)c1cc([N+](=O)[O-])cc([N+](=O)[O-])c1 | 2.49% (inactive) | 
Nc1nc(Nc2ccccc2)nc(NCCO)c1[N+](=O)[O-] | -8.15% (inactive) | 
CCOC(=O)c1ccc(NC(=O)CSc2ncccn2)cc1 | -27.6% (inactive) | 
CC(=O)c1c(C)oc2ccc(NS(=O)(=O)c3ccc(C(=O)O)cc3)cc12 | 0.313% (inactive) | 
CCc1ccc2c(c1)C1(NN=C(c3ccccc3)S1)C(=O)N2 (stereo unspecified) |  | 2.91 µM (active)
Cc1cc(/C=C2\SC(=Nc3ccc(N4CCOCC4)cc3)N(C)C2=O)c(C)n1-c1cccnc1 | -7.74% (inactive) | 
COc1cc2ccc(C(C)=O)c(O)c2cc1OC | 9.28% (inactive) | 
CNC(=O)NC(=O)C(C)N1CCN(C/C=C/c2ccccc2)CC1 (stereo unspecified) | 13.1% (inactive) | 
Cc1ccc(C(=O)OCC(=O)N2CC(C)CC(C)C2)cc1S(=O)(=O)N1CCCCC1 (stereo unspecified) | -15.4% (inactive) | 
CCc1ccc[n+](-c2nc([O-])sc2C=O)c1 | -0.903% (inactive) | 
COc1cc(CNCc2ccc3c(c2)OCO3)c([N+](=O)[O-])cc1OC | -5.01% (inactive) | 
COc1ccc(CNc2nc(NCc3ccc(OC)cc3)c3ncn(C4CCCC4)c3n2)cc1 |  | 3.26 µM (active)
CN(CC(=O)Nc1ccccc1C(F)(F)F)C(=O)Cc1ccccc1F | -12.4% (inactive) | 

From PubChem BioAssay AID686979 (National Center for Advancing Translational Sciences (NCATS), 2013)
